An excerpt weighted towards active compounds, which were near 3% of everything screened.
CSC inhib: cancer stem cell inhibition; inhibition, % at 7.5 µM; AID 2717; cancer stem cell-like cells viability, luminescence; actives 1.1% (n = 300,000); in the data active = inhibition above about 75%; inconclusive = no clear call, values can overlap the other calls; tested in HMLE shEcad cells
KLF5 inhibitor: inhibitors of KLF5 expression; DLD-1 KLF5 promoter-luciferase reporter, luminescence; inhibition, % at 5 µM; actives 0.23% (n = 290,000);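 active = inhibition above a per-plate limit of that plate's mean compound inhibition plus 3 SD, cut at about 60% in these data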;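 note: 0% = DMSO wells and 100% = LY294002 at 200 µM; higher means less KLF5 promoter-driven luciferase light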
aSyn UTR inh: MLPCN primary screen, SNCA 5' untranslated region | alpha-synuclein 5'UTR reporter, inhibitor activity | inhibition, % (tested at 7.5 µM) | actives 0.82% (n = 300,000) | AID 1813; in the data active = inhibition above about 60%; inconclusive = no clear call, values can overlap the other calls;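 note: H4 neuroglioblastoma cells stably carrying SNCA 5'UTR luciferase fusion; 0% = DMSO wells and 100% = positive control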
SKKanGAS inh: SKKanGAS growth inhibition | S. pyogenes SKKanGAS, kanamycin growth, BacTiter-Glo, 6 h | inhibition, % at 7.5 µM | actives 1.3% (n = 300,000) | AID 1662;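 active = mean replicate score, as percent of positive control median, at least 50; inconclusive = mean below 50 but one replicate at or above 50; inactive = mean and every replicate below 50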;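 note: strain carries kanamycin resistance gene driven by streptokinase promoter and grows in 40 µg/ml kanamycin; loss of luminescence reflects streptokinase promoter inhibition or plain growth inhibition; 0% = median of DMSO wells and 100% = positive control at its reference dose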
IEC-6 cytotox: counter-screen for KLF5 inhibitors: cytotoxicity in IEC-6 cells; inhibition, % at 5 µM; IEC-6 cytotoxicity, luminescence viability; actives 0.78% (n = 290,000); in the data active = inhibition above about 22%;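 note: 0% = plate median of test compound wells and 100% = cytotoxic reference compound wells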
Numbers without * were called inactive; ? = inconclusive; · = no result given.

SMILES	CSC inhib	KLF5 inhibitor	aSyn UTR inh	SKKanGAS inh	IEC-6 cytotox
CCN(CC)CCN(C(=O)c1ccc(S(=O)(=O)N(C)C2CCCCC2)cc1)c1nc2c(C)cccc2s1	14	-23	1	10	0
NNc1nc(-c2ccccc2)c2cc(Cl)ccc2n1	6	-15	13	47	2
O=C(CN1CCOCC1)NN1CC(=O)N(c2ccc(Cl)cc2)CC1=O	·	-19	-1	-2	0
Cn1c(NC(=O)c2ccc(F)cc2)nc2ccccc21	-9	-120	-103	22	13
COc1ccc(Br)cc1/C=N/NC(=O)c1ccco1	-17	17	-1	-1	2
Cc1cccc(N2CCN(C(=O)c3ccc4ncsc4c3)CC2)c1C	·	47	·	·	36*
O=C(Nc1ccccc1Sc1ccccc1)c1ccccc1F	-6	-28	-10	61*	0
Cc1nnc(SCC2=C(C(=O)O)N3C(=O)C(NC(=O)C(C)n4nc(C(F)(F)F)cc4C)C3SC2)s1 (centres undefined)	-8	-17	19	103*	-3
OCC[C@H]1C[C@@H](O)[C@H](O)[C@]2(Cc3ccccc3CCO2)O1	2	·	·	·	·
CC(C)C1O/C(=N/C(=O)Nc2ccc(Cl)c(Cl)c2)NC1=O (centres undefined)	49	-32	-20	79*	-2
COc1ccc(C(NC(C)=O)c2cc(Cl)c3cccnc3c2O)cc1OC (centres undefined)	2	-35	46	55*	-4
c1cc2c(cc1C1CCCCC1)c1c3n2CCCNC3CCC1 (centres undefined)	7	-28	87*	25	0
CCC(C)Sc1cccc(-c2nc3ccc(C)cn3c2NC2CCCCC2)c1 (centres undefined)	7	·	27	5	·
CC(C)(C)c1ccc(NC(=O)COC(=O)c2ccc(NS(=O)(=O)c3ccc(F)c(F)c3)cc2)cc1	-12	-6	-17	54*	-2
COc1cc(OC)c2ccc(=O)oc2c1C(CCN1CCCC(C)C1)c1ccc(N(C)C)cc1 (centres undefined)	14	·	28	7	·
CC(=O)Oc1ccc(CC(C(=O)O)N2C(=O)c3ccccc3C2=O)cc1 (centres undefined)	-2	-14	-17	0	3
Cc1cc(Br)ccc1NC(=O)CNC(=O)Cn1ncc(Cl)c(Cl)c1=O	83*	8	63*	-2	6
Cc1ccc(NC(=O)c2ccc(Cl)c(N3C(=O)C=CC3=O)c2)cc1	79*	-171	-25	-1	-10
O=C(Nc1ccc(-c2csc(Nc3ccccc3)n2)cc1)c1cccc(C(F)(F)F)c1	14	·	4	65*	·
O=C(NNS(=O)(=O)c1ccccc1)C1CC(c2cccnc2)=NO1 (centres undefined)	-5	1	-10	22	-6
O=C(CSc1ccc(-c2ccccn2)nn1)NCc1ccc(Cl)cc1	9	-21	-4	2	-2
Cc1cc(-c2ccccc2)nc2cc(C(=O)N(Cc3ccccc3)Cc3ccccc3)nn12	83*	3	40	44	-7
COc1ccccc1NC(=S)N=Nc1c(O)[nH]c2ccc(Br)cc12	?	-9	8	93*	-4
Cc1nc(N)sc1N=Nc1ccc(F)cc1	-5	-86	-107	81*	2
Cc1ccc(S(=O)(=O)N(C)CC(=O)Nc2nc3ccccc3s2)cc1	-2	-35	5	10	0
SMILES	CSC inhib	KLF5 inhibitor	aSyn UTR inh	SKKanGAS inh	IEC-6 cytotox
CC(C)CNc1nc(N)c([N+](=O)[O-])c(NCc2ccccc2)n1	-9	-26	77*	2	-3
Cc1cc(C)c(C#N)c(N2CCN(c3ccccc3F)CC2)n1	5	-25	17	50*	7
O=S(=O)(Nc1c(S(=O)(=O)c2ccccc2)c2nc3ccccc3nc2n1C1CCCCC1)c1ccccc1	106*	-21	14	91*	-3
O=C(CN1C(=O)COc2ccc(S(=O)(=O)N3CCCCC3)cc21)NCc1ccc(F)cc1	-18	-15	0	103*	-1
Cc1ccc(NC(=O)NC2CCCCCCC2)cc1C	-9	-181	·	·	-7
COc1ccccc1OCCCCCc1c(C)n[nH]c1C	-7	-40	-29	66*	1
O=c1cc(-c2ccco2)oc2c1ccc1ccccc12	8	-11	-31	-8	9
Cc1ccc(/C=N/NC(=O)NC2CCCCC2)o1	-3	-69	-66	-1	1
COC1=C(Nc2ccccc2)C(=O)c2ccccc2C1=O	·	-31	-73	8	5
Cc1nc(N2CCN(c3ccccn3)CC2)c2c(C)c(C(=O)N3CCN(c4cccc(Cl)c4)CC3)sc2n1	5	16	34	26	1
CC12CCC(C(=O)Nc3cccc(Cl)c3Cl)([C@H](Br)C1=O)C2(C)C (some centres undefined)	54	-17	11	54*	-6
Cc1ccc(S(=O)(=O)N2CCN(C(=O)COC(=O)c3cnc(C)cn3)CC2)c(C)c1	-6	·	-10	-4	·
